Screens deposited in PubChem by Johns Hopkins Ion Channel Center.
Only some compounds are listed: those with a hit (about 1.6% of all), similar ones and a draw of the others.
KCNQ2 block – inhibitors of rat KCNQ2 potassium channel; O88943; 310,000 tested, 1.1% active; CHO-K1 KCNQ2, FluxOR thallium flux, 20 min; hits give low values; B-score at 10 µM;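 active means fluorescence ratio B-score at most minus 3 library SDs, with starting brightness B-score within 2 library SDs, cut at about -5.5 in these data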
KCNQ2 pot – enhances the rat KCNQ2 potassium channel; O88943; CHO-K1 KCNQ2, FluxOR thallium flux fluorescence; hits give high values; B-score at 10 µM; 310,000 tested, 0.54% active;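 active means fluorescence ratio B-score at least 3 SD of library B-scores, with initial fluorescence B-score within 3 of them, cut at about 5.3 in these data; same plate scores as AID 2156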;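 further: B-score of peak minus minimum over baseline fluorescence ratio after K+ and Tl+ stimulus; positive B-score means potentiation of KCNQ2 with more thallium influx and brighter signal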
KCNQ2 inh conf – rat KCNQ2 channel inhibition, confirmatory screen; shares compounds with KCNQ2 block; KCNQ2-expressing cells, thallium flux; hits give low values; activity change, negative = inhibition, % at 10 µM; 1,000 tested, 57% active; AID 493025;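 further: 0% = vehicle wells and values are ratio percent relative to vehicle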
KCNQ1 spec – KCNQ2 inhibitor that also affects human KCNQ1 channel | activity change, negative = inhibition, % at 10 µM | KCNQ1-expressing cells, FluxOR thallium flux fluorescence; hits give low values | AID 493026 | 1,000 tested, 15% active | shares compounds with KCNQ2 block;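 active means activity change at least 3 SD of negative controls below their mean in both duplicate wells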;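 further: CHO cells stably transfected with KCNQ1 and depolarized by potassium stimulus; peak minus minimum fluorescence over baseline after thallium addition; 0% = vehicle negative control and -100% = blank without thallium stimulus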
Target sequence (P51787 whole entry, looked up): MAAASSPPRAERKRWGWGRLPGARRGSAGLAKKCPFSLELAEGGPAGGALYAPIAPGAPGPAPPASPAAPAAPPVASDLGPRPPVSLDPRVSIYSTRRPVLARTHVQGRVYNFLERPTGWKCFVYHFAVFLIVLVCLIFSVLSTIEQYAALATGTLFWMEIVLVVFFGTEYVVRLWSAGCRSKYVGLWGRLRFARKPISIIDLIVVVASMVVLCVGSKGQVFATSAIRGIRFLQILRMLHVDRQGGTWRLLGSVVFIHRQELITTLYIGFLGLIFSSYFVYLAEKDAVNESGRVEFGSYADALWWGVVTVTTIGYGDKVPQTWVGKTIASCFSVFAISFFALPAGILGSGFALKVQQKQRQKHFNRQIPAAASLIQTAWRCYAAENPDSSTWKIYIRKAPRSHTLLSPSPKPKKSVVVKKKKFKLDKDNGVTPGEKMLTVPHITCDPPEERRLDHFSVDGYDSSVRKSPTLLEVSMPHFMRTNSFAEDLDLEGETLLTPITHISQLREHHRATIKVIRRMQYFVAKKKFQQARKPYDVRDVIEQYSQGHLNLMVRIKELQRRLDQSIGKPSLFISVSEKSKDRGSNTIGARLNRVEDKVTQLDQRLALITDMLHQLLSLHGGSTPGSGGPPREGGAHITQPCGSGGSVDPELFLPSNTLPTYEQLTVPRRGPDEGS
CHO Tl ctr – activity in parental CHO cells lacking KCNQ2; shares compounds with KCNQ2 block; thallium flux counter-screen; hits give low values; activity change, % at 10 µM; 1,000 tested, 14% active; AID 493029;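 further: 0% = vehicle negative controls with stimulus buffer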
KCNQ2 patch conf – rat KCNQ2 inhibition confirmed by electrophysiology | calls only at 10 µM | 550 tested, 49% active | KCNQ2-expressing cells, automated patch clamp current | shares compounds with KCNQ2 block
* hit, by the source's call; i = inactive; . = no result shown; + = active, no number. Unless noted, how the calls were made is not given here.

SMILES	KCNQ2 block	KCNQ2 pot	others
COC(=O)C1=C(c2cc3ccccc3s2)C[C@@H]2CC[C@H]1N2C(=O)N1CCC(C)CC1	i	.
COC(=O)C1=C(c2ccc(S(C)(=O)=O)cc2)C[C@@H]2CC[C@H]1N2C(=O)NCCCOC(C)C	i	.
CCCCNS(=O)(=O)c1ccc(OCC(=O)N2CCN(Cc3ccc4c(c3)OCO4)CC2)cc1	i	1.95
O=C(Nc1cccc2ccccc12)c1nn(C23CC4CC(CC(C4)C2)C3)cc1Br	-7.99*	-7.99	KCNQ2 inh conf=-25.5%*;KCNQ1 spec=i;CHO Tl ctr=i;KCNQ2 patch conf=i
CN(C)C(=S)SSC(=S)N(C)C	-10.3*	-10.3	KCNQ2 inh conf=i;KCNQ1 spec=i;CHO Tl ctr=i
CCc1ccc(CNCCc2ccc(F)cc2)cc1	i	.
CCN(CC)P(=O)(/C=C(\Cl)c1ccccc1)/C=C(\Cl)c1ccccc1	-5.86*	-5.86
Cc1ccc(C)c(NC(=S)NCCc2cnc[nH]2)c1	i	1.05
CCOc1c(Cl)cc(CNC(C)C(O)c2ccccc2)cc1OC (centres undefined)	i	.
Cc1ccc2[nH]c(C)c(CCNCc3cccnc3)c2c1	i	.
CCC1=CCN(CCc2c(C)[nH]c3ccccc23)CC1	i	0.96
COc1ccccc1N1CCN(Cc2ccc(SC)cc2)CC1	i	0.84
O=P(Nc1cccc(Cl)c1)(Oc1ccccc1)Oc1ccccc1	-5.57*	-5.57
CC(C)c1ccccc1NC1=NCCCS1	i	0.75
CCN1CCC(NCC2CCCCC2)CC1	i	2.14
CCOc1cc(C2NCc3ccccc3-n3cccc32)ccc1O (centres undefined)	i	.
O=C(Cn1ncc2c3ccccc3n(Cc3ccccc3F)c2c1=O)N1CCC2(CC1)OCCO2	i	15.5*
CC(C)n1c(=O)c(C=Nc2cccc([N+](=O)[O-])c2)c(O)n(CCc2ccccc2)c1=O	-6.71*	-6.71
O=P(Oc1ccccc1)(Oc1ccccc1)C(O)c1ccccc1 (centres undefined)	i	.
CCCCCSc1cc(O)c(C(CNC)C(C)C)cc1OC (centres undefined)	i	0.41
C[n+]1c(-c2ccccc2)cc(-c2ccc(Cl)cc2)cc1-c1ccccc1	i	1.02
CCCCn1c(=O)c(C(=O)NCCc2ccccc2)c(O)c2ccccc21	i	.
C/C(=N\NC(=O)c1ccncc1)c1c(O)[nH]c(=O)[nH]c1=O	i	0.27
O=P(O)(O)/C=C(\Cl)c1ccccc1	i	.
Oc1ccccc1CN(CCc1ccccc1)Cc1ccccc1	-6.05*	-6.05
SMILES	KCNQ2 block	KCNQ2 pot	others
CN[C@H]1C[C@H]2O[C@@](C)([C@H]1OC)n1c3ccccc3c3c4c(c5c6ccccc6n2c5c31)C(=O)NC4	i	9.27*
O=C1NC(=O)C2(Cc3ccccc3N3CCCC32)C(=O)N1c1cccc(Cl)c1 (centres undefined)	i	.
CN1CCC(N(C)c2nc(-c3ccc([N+](=O)[O-])cc3)nc3ccccc23)CC1	-5.99*	-5.99
Cc1ccccc1N1CCN(Cc2ccc3c(c2)OCO3)CC1	i	.
COc1ccc(CCNCc2ccccc2F)cc1OC	i	1.92
CN1CCC(=O)N(CCN=[N+]=[N-])CC1	i	0.18
COCCN(C(=O)COC(=O)Cc1ccccc1)c1c(N)n(Cc2ccccc2)c(=O)[nH]c1=O	i	0.3
Cc1ccc(NP(=O)(Nc2ccc(C)cc2)Oc2ccccc2)cc1	-7.08*	-7.08	KCNQ2 inh conf=-31.0%*;KCNQ1 spec=i;CHO Tl ctr=i;KCNQ2 patch conf=+
N/C(=N\[N+](=O)[O-])N1CCN(C(=O)OC2CCCC2)CC1	i	.
CCOC(=O)C1(c2ccccc2)CCN(CC(=O)Nc2cccc3ccccc23)CC1	i	.
CCC1(CC)C(=O)N(Cc2ccccc2)C(=O)N(Cc2ccccc2)C1=O	-8.19*	-8.19	KCNQ2 inh conf=i;KCNQ1 spec=i;CHO Tl ctr=i
CCOc1cccc(C2NCc3ccccc3-n3cccc32)c1O (centres undefined)	-6.75*	-6.75
COC(=O)C1=C(c2cc3ccccc3o2)C[C@@H]2CC[C@H]1N2C(=O)NCc1ccco1	i	0.04
Cc1ccc(N2C(=O)NC(=O)C3(Cc4ccccc4N4CCN(c5ccccc5)CC43)C2=O)cc1 (centres undefined)	-7.1*	-7.1
C[N+]1(CCC(C(N)=O)(c2ccccc2)c2ccccc2)CCCCC1	i	0.29
CCCCn1c(=O)c(C(=O)NC(C)c2ccccc2)c(O)c2ccccc21 (centres undefined)	-11.8*	-11.8	KCNQ2 inh conf=i;KCNQ1 spec=i;CHO Tl ctr=i
FC(F)(F)c1ccc2c(c1)N(CCCN1CCN(CCCl)CC1)c1ccccc1S2	-7.04*	-7.04	KCNQ2 inh conf=-32.5%*;KCNQ1 spec=i;CHO Tl ctr=i;KCNQ2 patch conf=i
CC(C)n1c(=O)c(C=Nc2ccc(S(N)(=O)=O)cc2)c(O)n(Cc2ccco2)c1=O	i	1.03
CNC(C(=O)c1ccccc1)C(OC(C)=O)c1cccc([N+](=O)[O-])c1 (centres undefined)	i	0.02
COc1ccc(CNCCc2ccc(Cl)cc2)c(OC)c1OC	i	0.07
COc1ccc(-c2nn(CCC#N)cc2C(=O)NCc2ccccc2)cc1[N+](=O)[O-]	i	.
C=CCC1(Nc2ccccc2)CC(C)N(C)CC1C (centres undefined)	i	0.03
COc1cc(C)c(-c2nc(CN3C[C@@H]4C[C@@H](C3)c3cccc(=O)n3C4)c(C)o2)cc1C	-5.77*	-5.77
CC/C=C/CC(=O)N[C@@H](c1ccccc1)[C@@H](O)C(=O)O[C@H]1C[C@@]2(O)[C@@H](OC(=O)c3ccccc3)C3[C@](C)(C(=O)[C@H](OC(C)=O)C(=C1C)C2(C)C)[C@@H](O)C[C@H]1OC[C@@]31OC(C)=O (some centres undefined)	-5.62*	-5.62
CC(NCc1cccc(Cl)c1Cl)C(O)c1ccccc1 (centres undefined)	i	.
N=C1SCC(=O)N1Cc1ccccc1	i	1.26
Cc1ccc2cc(CNCCc3ccccc3C)c(=O)[nH]c2c1	i	1.1
Cc1nc2ccccc2c(=O)n1-c1cc([N+](=O)[O-])cc([N+](=O)[O-])c1	i	0.08
